From PubChem BioAssay (Tox21)
Results filed as inconclusive are left out. Where a call stands in place of a potency, no number is given. Activity calls are given as the source filed them. Unless noted, calls come from the whole dose curve; as a rule, active = well fitted curve in the direction sought with a large enough effect in the repeat runs; inconclusive = weak or mixed curves; inactive = no such curve, though single readings can be large; an effect the other way counts as inactive or inconclusive.

Key:
[1] = qHTS assay for small molecule agonists of the p53 signaling pathway (AID 651631; calls by dose curve; note: nearly all actives have a fitted effect of over 15% in size; note: potency is the fitted concentration of half-maximal effect)
In short: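 We treat p53RE-bla HCT-116 cells with compounds for 16 h at 37 °C, add LiveBLAzer B/G FRET substrate for 2 h at room temperature, and measure fluorescence intensity.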

[2] = qHTS assay for small molecules that induce genotoxicity in human embryonic kidney cells expressing luciferase-tagged ATAD5 (AID 651632); note: nearly all actives have a fitted effect of over 15% in size
In short: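 Luminescent reporter readout, HEK293T ATAD5-luc line: 16 hr drug exposure (37C, 5% CO2) followed by Amplite, 30 min RT.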

[3] = qHTS assay for small molecule agonists of the p53 signaling pathway - cell viability (AID 651633; calls by dose curve; note: nearly all actives have a fitted effect of over 30% in size; note: potency is the fitted concentration of half-maximal effect)
In short: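 Viability counter-read: CellTiter-Glo luminescence (30 min, room temperature) in the same p53RE-bla plates. These plates had been exposed to compounds for 16 h at 37 C.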

[4] = qHTS assay for small molecules that induce genotoxicity in human embryonic kidney cells expressing luciferase-tagged ATAD5 - cell viability (AID 651634; calls by dose curve; note: nearly all actives have a fitted effect of over 25% in size; note: potency is the fitted concentration of half-maximal effect)
In short: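 Viability read: CellTiter-Fluor fluorescence, 30 min at 37C. Cells: HEK293T, luciferase-tagged ATAD5. Exposure: 15.5 hr, 37C, 5% CO2, compound or DMSO vehicle.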

[5] = qHTS assay for small molecule disruptors of the mitochondrial membrane potential - cell viability (AID 720634; calls by dose curve;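 note: human HepG2 liver cancer cells; nearly all actives have a fitted effect of over 20% in size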)
In short: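 HepG2, 1 hr compound, 37 C. ATP luminescence via CellTiter-Glo, 30 min RT, same well as m-MPI.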

[6] = qHTS assay for small molecule disruptors of the mitochondrial membrane potential (AID 720635); note: potency is the fitted concentration of half-maximal effect
In short: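 Mitochondrial membrane potential tracked with Mito-MPS dye, red aggregates (ex 540/em 590 nm) against green monomers (ex 490/em 535 nm). Compound treatment 1 hr at 37C, dye 30 min in HepG2.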

[7] = qHTS assay to test for compound auto fluorescence at 590 nm (red) in HepG2 cells (AID 720674)
In short: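 1 hr compound incubation on HepG2 cells, 37 C, 5% CO2; plate read ex 540 nm / em 590 nm; intensities reported as Rose Bengal sodium equivalents.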

[8] = qHTS assay to test for compound auto fluorescence at 535 nm (green) in HepG2 cells (AID 720675)
[9] = qHTS assay to test for compound auto fluorescence at 590 nm (red) in HEK293 cells (AID 720679)
In short: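 We plated HEK293 cells in 10% dialyzed FBS medium, let them adhere for 4-5 hr, then added 23 nL compound. Overnight at 37C and 5% CO2 preceded fluorescence measurement at 540/590nm.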

[10] = qHTS assay to test for compound auto fluorescence at 535 nm (green) in HEK293 cells (AID 720680)
[11] = qHTS assay to test for compound auto fluorescence at 460 nm (blue) in HEK293 cell free culture (AID 720681)
In short: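 Blue fluorescence (Ex 405/Em 460 nm, triamterene-equivalent) was read immediately after pin transfer of compound or DMSO into medium (DMEM, 10% FBS) without cells.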

[12] = qHTS assay to test for compound auto fluorescence at 535 nm (green) in HEK293 cell free culture (AID 720682)
In short: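 Green-channel intensity (Ex/Em 485/535 nm) was recorded from compound-treated wells containing only DMEM with 10% FBS. Fluorescein provided the equivalency standard.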

[13] = qHTS assay to test for compound auto fluorescence at 590 nm (red) in HEK293 cell free culture (AID 720683)
In short: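 Red-channel autofluorescence of compounds in culture medium (DMEM, 10% FBS), no cells, measured at 540/590 nm. Rose Bengal sodium is the reference fluorophore for equivalence.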

[14] = qHTS assay to test for compound auto fluorescence at 590 nm (red) in HepG2 cell free culture (AID 720684)
In short: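 Plate contents were MEM with 10% FBS plus test compound or DMSO, no cells. Fluorescence was recorded with 540 nm excitation and 590 nm emission.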

[15] = qHTS assay to test for compound auto fluorescence at 460 nm (blue) in HepG2 cell free culture (AID 720685)
In short: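 Compound (23 nL) or DMSO pinned into cell-free MEM with 10% FBS; blue fluorescence read at 405/460 nm excitation/emission, expressed as auto-fluorescence equivalency to triamterene.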

[16] = qHTS assay to test for compound auto fluorescence at 535 nm (green) in HepG2 cell free culture (AID 720686)
[17] = target: Glucocorticoid receptor (Homo sapiens) (UniProt P04150); assay: qHTS assay to identify small molecule agonists of the glucocorticoid receptor (GR) signaling pathway (AID 720691; active = well fitted activation curve with a large enough effect in the signal ratio in the repeat runs, not every such curve was filed as active; the % refers to the signal ratio); settings: GR-bla HeLa, beta-lactamase reporter ratio, 18 h; activation: at 62.4 µM (top of the series)
Chain of Glucocorticoid receptor (Homo sapiens) (P04150 whole entry, looked up): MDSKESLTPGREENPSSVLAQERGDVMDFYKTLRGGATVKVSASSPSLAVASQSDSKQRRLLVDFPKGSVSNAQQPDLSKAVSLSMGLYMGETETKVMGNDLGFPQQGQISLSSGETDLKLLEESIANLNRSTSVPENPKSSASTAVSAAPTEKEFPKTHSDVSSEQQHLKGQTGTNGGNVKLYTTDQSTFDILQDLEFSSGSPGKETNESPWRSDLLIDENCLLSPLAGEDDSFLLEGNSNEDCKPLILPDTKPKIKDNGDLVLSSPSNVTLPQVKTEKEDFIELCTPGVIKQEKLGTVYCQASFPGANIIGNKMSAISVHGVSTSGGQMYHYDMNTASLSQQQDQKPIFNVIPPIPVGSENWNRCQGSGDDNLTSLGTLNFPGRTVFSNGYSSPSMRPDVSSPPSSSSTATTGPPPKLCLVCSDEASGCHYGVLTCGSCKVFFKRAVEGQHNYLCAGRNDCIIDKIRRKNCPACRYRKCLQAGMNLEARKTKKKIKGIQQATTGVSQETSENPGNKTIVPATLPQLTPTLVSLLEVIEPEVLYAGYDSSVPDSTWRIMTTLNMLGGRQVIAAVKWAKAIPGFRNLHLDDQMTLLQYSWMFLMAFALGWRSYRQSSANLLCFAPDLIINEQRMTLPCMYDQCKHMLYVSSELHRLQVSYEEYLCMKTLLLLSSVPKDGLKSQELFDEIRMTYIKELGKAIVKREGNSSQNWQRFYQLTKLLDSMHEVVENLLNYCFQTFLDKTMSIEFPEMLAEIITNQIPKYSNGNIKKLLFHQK
In short: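 qHTS in GR-bla HeLa cells: 4 h settling at 37 C/5% CO2, 18 h compound incubation at 37 C, 2 h LiveBLAzer B/G FRET substrate at room temperature, fluorescence intensity measured.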

[18] = qHTS assay to test for compound auto fluorescence at 460 nm (blue) in HepG2 cells (AID 720687)
In short: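 Blue-channel autofluorescence (Ex/Em 405/460 nm, triamterene-equivalent) was measured after 1 hr compound exposure at 37 C, 5% CO2. Cells were HepG2, plated overnight at 37 C in MEM plus 10% FBS.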

[19] = target: Glucocorticoid receptor (Homo sapiens) (UniProt P04150); assay: qHTS assay to identify small molecule antagonists of the glucocorticoid receptor (GR) signaling pathway (AID 720692; active = well fitted inhibition curve with a large enough effect in the signal ratio in the repeat runs, not every such curve was filed as active; the % refers to the signal ratio; note: potency is the fitted concentration of half-maximal effect)
In short: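 Inhibition of glucocorticoid signalling is measured in HeLa cells with a GRE-controlled beta-lactamase reporter; cells are co-treated with compound and 5 nM dexamethasone (final) for 18 h before FRET substrate readout.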

[20] = qHTS assay to test for compound auto fluorescence at 460 nm (blue) in HEK293 cells (AID 720678)
In short: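 Triamterene serves as the blue fluorophore standard. Compound signal at 405/460 nm is read in HEK293 wells (2,000 cells, 10% dialyzed FBS) after overnight treatment at 37C.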

| Compound | Potency [1] | Potency [2] | Potency [3] | Potency [4] | Potency [5] | Potency [6] | outcome [7] | Potency [8] | outcome [9] | outcome [10] | Potency [11] | outcome [12] | outcome [13] | outcome [14] | Potency [15] | Potency [16] | Potency [17] | Potency [18] | Potency [19] | Potency [20] |
| --- | --- | --- | --- | --- | --- | --- | --- | --- | --- | --- | --- | --- | --- | --- | --- | --- | --- | --- | --- | --- |
| CC(C)[N+]1(C)[C@@H]2CC[C@H]1CC(OC(=O)C(CO)c1ccccc1)C2 (stereo partly drawn) | inactive | inactive | inactive | inactive | inactive | inactive | inactive | inactive | inactive | inactive | inactive | inactive | inactive | inactive | inactive | inactive | inactive |  |  |  |
| COC1[C@@H](O[C@@H]2O[C@H](C)[C@@H](O[C@H]3C[C@@](C)(O)[C@H](OC(=O)CC(C)C)[C@H](C)O3)[C@H](N(C)C)[C@H]2O)[C@@H](CC=O)C[C@@H](C)[C@@H](O)/C=C/C=C/C[C@@H](C)OC(=O)C[C@H]1OC(C)=O (stereo partly drawn) | inactive | inactive | inactive | inactive | inactive | inactive | inactive | inactive | inactive | inactive | inactive | inactive | inactive | inactive | inactive | inactive | inactive | inactive | inactive |  |
| C[C@@H]1O[C@@H](OC[C@H]2O[C@@H](Oc3c(-c4ccc(OCCO)c(OCCO)c4)oc4cc(OCCO)cc(O)c4c3=O)[C@H](O)[C@@H](O)[C@@H]2O)[C@H](O)[C@H](O)[C@H]1O | inactive | inactive | inactive | inactive | inactive | inactive | inactive | inactive | inactive | inactive | inactive | inactive | inactive | inactive | inactive | inactive | inactive | inactive | inactive |  |
| O=C(Cn1cnnn1)N[C@@H]1C(=O)N2C(C(=O)O)=C(CSc3nncs3)CS[C@H]12 | inactive | inactive | inactive | inactive | inactive |  | inactive | inactive | inactive | inactive | inactive | inactive | inactive | inactive | inactive | inactive |  |  |  | inactive |
| COc1c(O)cc2c(c1O)[C@@H]1O[C@H](CO)[C@@H](O)[C@H](O)[C@H]1OC2=O | inactive | inactive | inactive | inactive | inactive | inactive | inactive |  | inactive | inactive | inactive | inactive | inactive | inactive | inactive | inactive | inactive | inactive | inactive | inactive |
| Cc1onc(-c2c(F)cccc2Cl)c1C(=O)N[C@@H]1C(=O)N2[C@@H]1SC(C)(C)[C@@H]2C(=O)O | inactive | inactive | inactive | inactive | inactive | inactive | inactive |  | inactive |  | inactive | inactive | inactive | inactive | inactive | inactive | inactive | inactive | inactive | inactive |
| O=C1[O][Bi][O]c2ccccc21 | inactive | inactive | inactive | inactive | inactive | inactive |  |  |  |  |  | inactive |  |  |  |  |  |  |  |  |
| COc1ccc([C@@H]2CC(=O)c3c(O)cc(O[C@@H]4O[C@H](CO[C@@H]5O[C@@H](C)[C@H](O)[C@@H](O)[C@H]5O)[C@@H](O)[C@H](O)[C@H]4O)cc3O2)cc1O | inactive | inactive | inactive | inactive | inactive | inactive | inactive | inactive | inactive | inactive | inactive | inactive | inactive | inactive | inactive | inactive | inactive | inactive | inactive |  |
| C=C1[C@@H]2CC[C@@H](C2)C1(C)C | inactive | inactive | inactive | inactive | inactive | inactive | inactive |  | inactive | inactive | inactive | inactive | inactive | inactive | inactive | inactive | inactive | inactive | inactive | inactive |
| CO/N=C(\C(=O)N[C@@H]1C(=O)N2C(C(=O)O)=C(COC(C)=O)CS[C@H]12)c1csc(N)n1 (stereo in doubt) | inactive | inactive | inactive | inactive | inactive | inactive | inactive |  | inactive |  | inactive | inactive | inactive | inactive | inactive | inactive | inactive | inactive | inactive | inactive |
| NC(=O)[C@@H]1C[C@]2(NC(=O)NC2=O)c2cc(F)ccc2O1 | inactive | inactive | inactive | inactive | inactive | inactive | inactive |  | inactive | inactive | inactive | inactive | inactive | inactive |  | inactive |  | inactive |  | inactive |
| Cc1ccc(Cl)c(N)c1Cl | inactive | inactive | inactive | inactive | inactive | inactive | inactive |  | inactive | inactive | inactive | inactive | inactive | inactive | inactive | inactive |  |  |  | inactive |
| CC1(C)S[C@@H]2[C@H](N3C(=O)C(c4ccccc4)NC3(C)C)C(=O)N2[C@H]1C(=O)O (stereo partly drawn) | inactive | inactive | inactive | inactive | inactive | inactive | inactive |  | inactive | inactive | inactive | inactive | inactive | inactive | inactive | inactive |  | inactive |  | inactive |
| C=C1C(=C/C=C2\CCC[C@]3(C)[C@@H]([C@H](C)CCCC(C)C)CC[C@@H]23)C[C@@H](O)C[C@@H]1O | 29.8 µM (active) | inactive | 29.8 µM (active) | 23.7 µM (active) | inactive | 29.8 µM (active) | inactive | inactive | inactive | inactive | inactive | inactive | inactive | inactive | inactive | inactive |  | inactive | 8.49 µM (active) |  |
